A selection: hits, their analogues and other compounds. The true share with any hit is near 8.3%.
Giardia killer: Giardia lamblia killing; Giardia lamblia trophozoite viability; activity change, % at 7.66 µM, hits read low; hit rate 0.15% among 340,000; in the data active = activity change below about -80%; inconclusive = between about -30% and that limit;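 also: parasites exposed to compound for two days anaerobically before the ATP read; % is scaled to controls: 0 for no effect and ±100 for the full control effect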
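Trophozoite viability was measured as ATP-dependent luminescence, read 15-30 min after reagent addition. Before that, parasites at 100 cells/well were exposed to compounds for 48 h, anaerobically, at 37 deg C.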
MCF10A rereplic: DNA re-replication induction in MCF 10a cells; MCF 10A DNA re-replication, Hoechst nuclear intensity, 48 h; Potency, µM (titrated, usually from 46.1 µM), for inactives: top-dose activity, positive = re-replication, usual class: activators; hit rate 2.9% among 350,000; AID 624296; also: potency is read from the fitted curve at half-maximal effect; % of control where 0% means no effect; nearly all actives have a fitted effect of over 50% in size
VP16 counter: inhibits Gal4-VP16 luciferase reporter, ROR gamma counter-screen | hit rate 3.5% among 310,000 | Potency, µM (doses to about 53.6 µM), without a hit: top-dose activity, negative = inhibition, usual class: inhibitors | Drosophila S2 Gal4-VP16 UAS-luciferase, luminescence, 20 h;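 also: Gal4-VP16 expression switched on by copper sulfate through the metallothionein promoter; potency is read from the fitted curve at half-maximal effect; % is scaled to controls: 0 for no effect and ±100 for the full control effect; nearly all actives have a fitted effect of over 50% in size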
SW480 rerep: DNA re-replication induction in SW480 cells; hit rate 1.8% among 340,000; SW480 DNA re-replication, Hoechst DNA content imaging, 48 h; Potency, µM (top dose mostly 46.1 µM), for inactives: at the top dose re-replication activation, hits mostly activators; AID 624297; also: potency is read from the fitted curve at half-maximal effect; % of control where 0% means no effect; nearly all actives have a fitted effect of over 55% in size
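Compounds, transferred as 23 nL by pin tool, were incubated with cells for 48 hr; DNA content per nucleus was then quantified by Hoechst staining and fluorescence plate imaging.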
RORgamma inh: ROR gamma (mouse) transcription inhibition | AID 2551 | Potency, µM (highest dose often 53.6 µM), without a hit: at the top dose activity change, negative = inhibition, most hits filed as inhibitors | Drosophila S2 Gal4-RORgamma UAS-luciferase reporter, 20 h | hit rate 5.4% among 310,000; also: potency is read from the fitted curve at half-maximal effect; % is scaled to controls: 0 for no effect and ±100 for the full control effect; nearly all actives have a fitted effect of over 60% in size
Target sequence (P51450 whole entry, looked up, the tested form may be a part): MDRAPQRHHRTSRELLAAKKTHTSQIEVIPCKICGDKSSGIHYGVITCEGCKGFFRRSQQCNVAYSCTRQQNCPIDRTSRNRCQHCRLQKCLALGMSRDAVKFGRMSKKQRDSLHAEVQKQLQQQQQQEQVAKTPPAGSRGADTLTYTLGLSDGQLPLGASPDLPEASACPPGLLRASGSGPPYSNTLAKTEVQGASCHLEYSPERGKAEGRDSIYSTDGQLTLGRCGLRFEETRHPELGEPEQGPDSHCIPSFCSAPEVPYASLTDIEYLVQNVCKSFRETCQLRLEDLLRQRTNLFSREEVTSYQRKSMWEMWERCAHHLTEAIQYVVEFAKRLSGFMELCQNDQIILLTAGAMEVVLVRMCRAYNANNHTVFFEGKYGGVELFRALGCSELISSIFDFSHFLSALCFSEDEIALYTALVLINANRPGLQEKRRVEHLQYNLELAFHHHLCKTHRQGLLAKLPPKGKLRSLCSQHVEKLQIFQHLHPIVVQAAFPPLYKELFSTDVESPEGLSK
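Drosophila Schneider cells stably carrying a metallothionein-driven Gal4 DBD–ROR gamma fusion and a UAS-Photinus luciferase reporter were exposed to compound for 1 hr, then induced with copper sulfate (700 uM final) for 20 hr at ambient temperature before luminescence reading.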
BCR signal inh: inhibitors of chronic active B-cell receptor signaling; ABC-DLBCL IkBa-CBG/CBR reporter, luminescence ratio, 4 h; Potency, µM (doses to about 46.1 µM), inactives show at the top dose activity change, negative = inhibition, hits mostly inhibitors; hit rate 0.05% among 340,000; active = well fitted inhibition curve with a large enough effect in the signal ratio, with a control signal flat, not every such curve was filed as active; inconclusive = small, poorly fitted or top-dose-only effect, or effect the other way, or a change in a side signal; the % refers to the signal ratio;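 also: potency is read from the fitted curve at half-maximal effect; plate controls were basal doxycycline-induced cells for no effect and cells given 10 µM MG132 for full effect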
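Doxycycline induced both beetle luciferases in TMD8 lymphoma cells; IKK-driven degradation limits the IkappaBalpha-fused green signal, while red luminescence normalises for cell number and nonspecific effects. Compounds tested up to 46 uM, 4 hrs.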
Starred values were filed as active, the others as inactive; ? = inconclusive; / = no result shown; ! = not confirmed by another sample. Unless noted, calls follow the shape of the dose curve; as a rule, active = well fitted curve in the direction sought with a large enough effect; inconclusive = small, poorly fitted or top-dose-only effect, or another doubt; inactive = no such curve, though single readings can be large; an effect the other way counts as inactive or inconclusive.

SMILES	Giardia killer	MCF10A rereplic	VP16 counter	SW480 rerep	RORgamma inh	BCR signal inh
CSCC[C@H](NC(=O)[C@H](CC(C)C)NC(=O)CNC(=O)[C@H](Cc1ccc(O)cc1)NC(=O)[C@H](Cc1ccccc1)NC(=O)[C@H](CCCCN)NC(=O)[C@H](CC(N)=O)NC(=O)[C@@H]1CCCN1C(=O)[C@H](CC(=O)O)NC(=O)[C@H](C)NC(=O)[C@@H]1CCC(=O)N1)C(N)=O	/	/	-4%	/	5%	/
NC(=O)c1ccc(NC(=O)C#Cc2ccccc2)cc1	-10	?	?	15µM*	?	?
FC(F)(F)c1ccc(/C=N/N2CCN(Cc3cccc4ccccc34)CC2)cc1	16	7%	-4%	-4%	0%	3%
O=C(Nc1ncccc1O)c1cc2ccccc2o1	0	5%	/	-3%	/	?
CCS(=O)(=O)c1nc(S(=O)(=O)c2ccc(C)cc2)c(NCC(C)C)s1	-4	/	/	/	/	/
COCCN(C(=S)Nc1cccc(C)c1)C(C)c1cccs1 (centres undefined)	-11	-2%	?	0%	11µM*	0%
Cc1ccc(/C=N/NC(=O)c2nnn(-c3nonc3N)c2CNc2ccccc2)cc1	28	15%	-11%	23%	-36%	4%
S=C1CSc2ccccc2N1	-6	0%	7.9µM*	-4%	3.5µM*	-6%
COc1ccc(C)cc1N1C(=N)/C(=C2/Nc3ccccc3S2)C(c2ccccc2)C1=O (centres undefined)	-29	23µM*	8.9µM*	?	2.5µM*	?
COc1ccc(Br)cc1C1Nc2ccccc2C(=O)N1NC(=O)c1ccncc1 (centres undefined)	3	-7%	-3%	-3%	17%	-6%
CC1CCCCC12NC(=O)N(CC(=O)Nc1ccc(OC(F)F)cc1)C2=O (centres undefined)	-15	-6%	/	6%	/	-2%
COc1ccc(CN(Cc2nc3ccccc3c(=O)[nH]2)C(=O)c2ccco2)cc1	-5	7%	-2%	1%	?	-5%
Cc1cc(C(=O)N/N=C/c2ccncc2)c2ccccc2n1	-24	-2%	-2%	-23%	-36%	-3%
O=C(NN1C(=O)/C(=C/C=C/c2ccccc2)SC1=S)c1ccncc1	3	18µM*	-7%	-2%	-2%	?
CCCn1nnc(NC(=O)c2ccc(Br)cc2)n1	3	-7%	-11%	5%	0%	?
COc1cc2[nH]c3c(N4CCN(c5ccccn5)CC4)ncnc3c2cc1OC	13	?	18µM*	-1%	?	?
COc1cc([N+](=O)[O-])cc(/C=N/NC(=O)c2cc(-c3ccccc3)nc3ccccc23)c1O	3	6%	4.5µM*	16%	2µM*	?
Cc1ccc(NC(=S)N/N=C/c2cccn2Cc2ccccc2F)cc1	28	2%	1.1µM*	-1%	0.35µM*	1%
COc1ccc(/C=C/C(=O)NC(=S)N2CCN(c3ccccn3)CC2)cc1OC	0	7%	11µM*	4%	3.2µM*	-24%
CC(=O)Nc1nc2ccccc2n1CCOc1ccccc1Cl	6	21%	1.3µM*	16%	0.79µM*	?
COc1ccccc1N1C(=O)CC(Nc2ccc(N3CCOCC3)cc2)C1=O (centres undefined)	27	1%	2%	-7%	-5%	?
CCOC(=O)C1CCCCN1Cc1ccc(-c2ccccc2)cc1 (centres undefined)	3	0%	29%	-1%	?	?
COc1cc([N+](=O)[O-])ccc1NC(=O)CN1CCN(C(=O)c2ccco2)CC1	3	-5%	4%	-6%	34%	-4%
CCc1ccccc1Nc1nc2ccccc2n1C	-17	-22%	?	1%	10µM*	6%
c1cncc(-c2nnc3sc(-c4ccco4)nn23)c1	5	0%	0%	-6%	29%	20%
SMILES	Giardia killer	MCF10A rereplic	VP16 counter	SW480 rerep	RORgamma inh	BCR signal inh
CNC(=S)N1N=C(c2cccs2)CC1c1ccc(OC)cc1 (centres undefined)	-16	?	-9%	-3%	20µM*	-1%
CCNC(=S)N(Cc1cc2cc(C)cc(C)c2[nH]c1=O)C1CCCC1	-16	6%	-9%	-3%	-24%	-2%
COc1ccccc1C(=O)NC(=O)COC(=O)C1CC2CCCC(C1)C2=O (centres undefined)	6	-2%	-7%	-2%	-4%	-9%
CCOC(=O)Nc1ccc2nc(N3CCCCCC3)sc2c1	-27	15µM*	-18%	10µM*	?	?
Cc1ccc(C2CC2c2n[nH]c(=S)n2-c2ccc(Cl)cc2)cc1 (centres undefined)	15	91%	10µM*	3%	2.8µM*	?
CSCC[C@H](NC(=O)[C@H](Cc1c[nH]c2ccccc12)NC(=O)CNC(=O)[C@H](Cc1ccc(O)cc1)NC(=O)[C@H](C)NC(=O)[C@H](CCC(=O)O)NC(=O)[C@H](CCC(=O)O)NC(=O)[C@H](CCC(=O)O)NC(=O)[C@H](CCC(=O)O)NC(=O)[C@H](CCC(=O)O)NC(=O)[C@H](CC(C)C)NC(=O)[C@H](Cc1c[nH]c2ccccc12)NC(=O)[C@@H]1CCCN1C(=O)CNC(=O)[C@@H]1CCC(=O)N1)C(=O)N[C@@H](CC(=O)O)C(=O)N[C@@H](Cc1ccccc1)C(=O)NCC(=O)O	/	/	6%	/	1%	/
COc1ccccc1NS(=O)(=O)c1ccc(C(=O)NCCCN2CCOCC2)cc1	8	-7%	/	8.2µM*	/	-8%
CC(/C=C/c1ccccc1)=N/NC(=O)c1cc([N+](=O)[O-])cc([N+](=O)[O-])c1	6	17%	0.18µM*	-5%	0.18µM*	0%
COc1ccc(CCNC(=O)C2CCCN(S(=O)(=O)c3ccc(F)cc3)C2)cc1 (centres undefined)	19	3%	-16%	1%	20%	?
Cc1cc(C(=O)N/N=C/c2cc(Cl)cc([N+](=O)[O-])c2O)n[nH]1	6	13%	?	5%	7.9µM*	?
CCOc1ccc(-c2nnc(Nc3ccc(OC)c(C(=O)N4CCCCC4)c3)c3ccccc23)cc1	3	?	-30%	?	?	0%
CC(=O)c1cccc(NC(=O)Nc2ccc3c(c2)CCC3)c1	-9	7%	7.9µM*	-2%	7.1µM*	?
O=C(NC(=S)Nc1ccc(S(=O)(=O)Nc2nccs2)cc1)c1ccc(F)cc1	?	5%	?	-4%	40%	?
Cc1ccc(/C=N/Nc2ccc3ccccc3n2)o1	-6	22%	18µM*	?	13µM*	?

Screening data from PubChem BioAssay.
